Assays:
[1] = target: T1, Protein kinase C epsilon type (Homo sapiens) (UniProt Q02156); conditions: at 1 µM
T1 sequence (whole entry): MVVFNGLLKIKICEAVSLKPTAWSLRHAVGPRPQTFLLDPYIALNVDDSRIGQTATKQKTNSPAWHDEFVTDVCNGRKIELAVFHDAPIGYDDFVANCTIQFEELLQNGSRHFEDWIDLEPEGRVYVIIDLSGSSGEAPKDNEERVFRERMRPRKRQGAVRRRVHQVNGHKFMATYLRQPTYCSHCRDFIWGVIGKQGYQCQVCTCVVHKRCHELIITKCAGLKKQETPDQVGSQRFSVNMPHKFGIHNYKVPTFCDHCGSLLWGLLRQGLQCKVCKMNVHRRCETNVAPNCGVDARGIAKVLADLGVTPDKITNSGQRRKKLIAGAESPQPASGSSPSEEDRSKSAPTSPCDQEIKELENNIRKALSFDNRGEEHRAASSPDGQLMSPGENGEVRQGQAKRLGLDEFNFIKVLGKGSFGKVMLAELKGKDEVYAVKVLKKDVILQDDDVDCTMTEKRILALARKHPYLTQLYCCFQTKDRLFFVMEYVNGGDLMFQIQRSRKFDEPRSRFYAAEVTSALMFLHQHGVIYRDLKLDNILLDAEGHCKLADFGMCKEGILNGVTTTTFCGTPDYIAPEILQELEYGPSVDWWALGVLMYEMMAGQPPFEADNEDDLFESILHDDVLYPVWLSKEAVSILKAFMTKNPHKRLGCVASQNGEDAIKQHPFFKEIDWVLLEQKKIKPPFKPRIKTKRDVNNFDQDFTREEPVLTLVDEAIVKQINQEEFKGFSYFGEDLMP

[2] = target: T1, Protein kinase C epsilon type (Homo sapiens); conditions: at 10 µM

| SMILES | residual activity [1] [%] | residual activity [2] [%] |
| --- | --- | --- |
| Oc1ccc(Nc2nc(-c3ccc(Cl)cc3)cs2)cc1 | 115 | 112 |
| O=[N+]([O-])c1ccc(-c2nc(-c3ccc(F)cc3)c(-c3ccncc3)[nH]2)cc1 | 106 | 99 |
| Nc1cccc(-c2cc3c(Oc4cccc(O)c4)ncnc3[nH]2)c1 | 120 | 98 |
| O=C(Nc1cccc(Nc2nccc(Nc3cccc(C(F)(F)F)c3)n2)c1)C1CC1 | 95 | 80 |
| Ic1cccc(CSc2nnc(-c3ccncc3)o2)c1 | 88 | 88 |
| O=c1cc(-c2cccc3c2Sc2ccccc2S3)oc(N2CCOCC2)c1 | 91 | 94 |
| COc1cc2ncnc(Nc3ccc(Oc4ccccc4)cc3)c2cc1OC | 85 | 89 |
| CC(=O)c1ccc(N2CCOCC2)cc1O | 91 | 82 |
| O=c1c2ccccc2[nH]c(=S)n1CCN1CCC(=C(c2ccc(F)cc2)c2ccc(F)cc2)CC1 | 91 | 93 |
| CO[C@H]1[C@@H](OC)C[C@H](C)[C@@H](OC)C2=CC(=O)C=C(NC(=O)/C(C)=C/C=C/[C@H](OC)[C@@H](OC(N)=O)/C(C)=C/[C@@H]1C)C2=O | 100 | 102 |
| CC(C)n1cnc2/c(=N/c3cccc(Cl)c3)nc(NCCO)[nH]c21 | 75 | 92 |
| N#C/C(=C(\N)Sc1ccc(N)cc1)c1ccccc1C(F)(F)F | 100 | 106 |
| NC(=O)c1ccc2[nH]c(-c3ccc(Oc4ccc(Cl)cc4)cc3)nc2c1 | 95 | 85 |
| COc1ccc(OC)c2c(=S)c3ccccc3[nH]c12 | 98 | 109 |
| CCN(CC)CCCCN1c2ccccc2Oc2ccc(Cl)cc21 | 84 | 99 |
